# Assay results taken from PubChem BioAssay (Tox21).
# Where “and” joins values, the source holds several entries; their conditions need not be identical. Identical values can stand only once. Inconclusive results are not listed. Entries that show only a call come without a potency. A number with no mark means an inactive call. Calls of active or inactive are those of the source. Calls come from the whole dose curve; as a rule, active = well fitted cell-killing curve with a large enough effect in the repeat runs; inconclusive = weak or mixed curves, or effect the other way; inactive = flat fitted curve, though single readings scatter.
# Test: Nuclear factor erythroid 2-related factor 2/antioxidant responsive element (Nrf2/ARE) small molecule agonists: qHTS cell viability counter screen in human keratinocytes (AID 1919968); note: nearly all actives have a fitted effect of over 55% in size
# Settings: KeratinoSens HaCaT ARE cells viability, CellTiter-Fluor, 24 h; series mostly up to 92.4 µM; activity change, negative = cytotoxicity: at the top concentration
# Text: U.S. Tox21 Program National Center for Advancing Translational Sciences [NCATS] Division of Preclinical Innovation [DPI] U.S. Environmental Protection Agency [EPA] National Institutes of Environmental Health Sciences [NIEHS] National Toxicology Program [NTP] U.S. Food and Drug Administration [FDA] Tox21 Assay Overview: Oxidative stress has been implicated in the pathogenesis of a variety of diseases ranging from cancer to neurodegeneration. The antioxidant response element (ARE) signaling pathway plays an important role in the amelioration of oxidative stress. The KeratinoSens (Givaudan, Switzerland) is an in vitro test method which quantifies luciferase induction as a measure of activation of Keap1-Nrf2-antioxidationt/electrophile response element (ARE) dependant pathway in HaCaT human keratinocytes stably transfected with a selectable plasmid. The KeratinoSens assay is a cell-based assay with a reporter cell line to detect potential skin sensitizers by their ability to induce the Nrf2/ARE-response. The activation of the report gene under culture conditions can be detected by ONE-Glo Luciferase Assay System (Promega, Madison, WI). This cell line has been used to screen the Tox21 10K compound library to identify agonists that induce oxidative stress. The cytotoxicity of the Tox21 compound library against the KS-ARE cell line was tested in parallel by measuring the cell viability using CellTiter- Fluor assay system (Promega, Madison, WI) in the same wells.
# Tox21 Assay Protocol Summary: HaCaT derived cell line KeratinoSens were dispensed at 1,500 cells/5uL/well in 1536-well white wall/solid bottom plates using a Multidrop Combi (ThermoFisher Scientific, Waltham, MA) dispenser. After the assay plates were incubated at 37 C/5% CO2 for 5 h, 23 nL of compounds dissolved in DMSO, positive controls or DMSO only was transferred to the assay plate by a pintool workstation (Kalypsys, San Diego, CA). The plates were incubated at 37 C/5% CO2 for 23 h, followed by addition of 1uL/well of CellTiter-Fluor reagent into the assay plates using a Flying Reagent Dispenser (Aurora Discovery, San Diego, CA) for cell viability readout that measures cytotoxicity. After 1 h incubation at 37 C/5% CO2 the fluorescence intensity was measured using a ViewLux (PerkinElmer, Shelton, CT) plate reader.
# Potency is the fitted concentration of half-maximal effect.
SMILES,Potency,"activity change, negative = cytotoxicity"
C=CC(=O)OCC(CC)(COC(=O)C=C)COC(=O)C=C,6.28 µM (active) and 12.2 µM (active),–
O=S(=O)(Oc1ccc(Cl)cc1)c1ccc(Cl)cc1,–,22.8%
O=C(Cl)OCc1ccccc1,–,2.04%
O=C(O)C(F)(F)C(F)(F)C(F)(F)C(F)(F)C(F)(F)C(F)(F)F,–,-1.49%
CCCCC(CC)COC(=O)Cl (stereo not given),inactive,–
OCC(Cl)CCl (stereo not given),–,-0.849%
CC(C)(c1ccccc1)c1cc(-n2nc3ccccc3n2)c(O)c(C(C)(C)c2ccccc2)c1,–,1.83% [at 42.5 µM]
CNCC(O)c1ccc(O)cc1 (stereo not given),inactive,–
CCOP(=O)(OCC)OP(=O)(OCC)OCC,–,7.32%
ClCC(Br)CBr (stereo not given),–,-2.22%
Cl/C=C\CCl,–,-4.18%
COc1ccc(C(O)(c2cncnc2)C2CC2)cc1 (stereo not given),–,2.02%
CCCCn1cc[n+](C)c1,inactive,–
CCc1ccccc1C,–,1.67%
CCCCC1C(=O)NC(=O)N(C2CCCCC2)C1=O (stereo not given),–,-0.268% [at 42.5 µM]
N#CCCCCC#N,inactive,–
O=S(=O)(Cl)Cl,–,1.18%
Nn1cnnc1,inactive,–
CCCOC(=O)c1ccccc1C(=O)OCCC,inactive,–
Oc1ccc(-c2ccccc2)cc1,inactive,–

SMILES,Potency,"activity change, negative = cytotoxicity"
Cl/C=C/CCl,–,1.69%
CCOC(=O)Nc1cccc(OC(=O)Nc2ccccc2)c1,–,1.85%
Cc1cc(-c2cc(C)c(N)c(C)c2)cc(C)c1N,inactive,–
COCC(=O)N(c1c(C)cccc1C)N1CCOC1=O,–,-4.64%
CCOC(=O)CC(SP(=S)(OC)OC)C(=O)OCC (stereo not given),inactive,–
Nc1ccc(Cc2ccc(N)cc2)cc1,inactive,–
Nc1ccc2ccccc2c1,inactive,–
O=[N+]([O-])c1ccccc1,inactive,–
Cc1cccc(N)c1,inactive,–
Cc1ccc(-c2nc3ccc(C)cn3c2CC(=O)N(C)C)cc1,–,-1.7% [at 42.5 µM]
CC(C)(c1ccc(OCC2CO2)cc1)c1ccc(OCC2CO2)cc1 (stereo not given),49.2 µM (active),–
NC(=O)CN1CCCC1=O,inactive,–
O=NN1CCOCC1,inactive,–
CCOc1ccc(N)cc1,inactive,–
CCCCCCCCC(=O)NCc1ccc(O)c(OC)c1,inactive,–
N#CCCO,–,-2.61%
O=C(O)c1ccccn1,inactive,–
Nc1ccc([As](=O)(O)O)cc1,inactive,–
CCN(CC)CCN1C(=O)CN=C(c2ccccc2F)c2cc(Cl)ccc21,–,-6.38% [at 42.5 µM]
Cc1cc(Cl)ccc1OC(C)C(=O)O (stereo not given),inactive,–
